This passage reports growth results from PubChem BioAssay (NCI).

SMILES strings stand for the structures. This is part of a sample that, as a whole, favours compounds with a hit. Of some 83,000 tested, about 20% had one in any assay.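 Results are percent growth after 48 hours of single-concentration exposure. 100 means growth as in untreated cells, lower positive values show inhibition; negative values down to -100 show cell death.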 Values without a mark were called inactive. The source made the active and inactive calls. How the source made its calls: active means growth percent below 10; inactive means the rest.

This assay has as its system MDA-MB-468 breast. The experiment in a line: NCI-60 one-dose screen, 48 h (100 = growth as untreated, 0 = no growth, -100 = all killed). Conditions: 10 µM unless noted.
For the compound `COc1cc(NS(=O)(=O)C(C)C)cc(-c2cc(-c3ccc(N4CCNCC4)cc3)cnc2N)c1`, the growth is 92.2%.
Turning to `CC(C)=CCCC(C)c1ccc(C)c2c1OCN(CC1CCNCC1)C2` (stereo unspecified), the growth was 7.48% (active).
For `CC(=O)OCC(=O)C1(O)C(C)CC2C3C=C(C)C4=Cc5c(cnn5-c5ccccc5)CC4(C)C3C(O)CC21C` (stereo unspecified), the growth is -10.9% (active).
For `COc1cc(NCCN(CC(C)C)C2CCCC2)c2ncccc2c1` the value was -13.9% (active).
As for `O=c1cc(-c2ccccc2)nc(SCc2nc3cc(Cl)c(Cl)cc3[nH]2)[nH]1`, the figure is 116%.
Consider `CC(C)CCNCC(O)Cn1c2ccccc2c2ccccc21` (stereo unspecified), for which the growth was 2.41% (active).
As for `CCOC(=O)C1=C(C)NC(C)=C(C(=O)OC(C)C)C1c1cccc(C#N)c1` (stereo unspecified), the figure is 79.4%; as for `O=C(CSc1nnc(-c2ccc(Cl)cc2)n1-c1ccccc1)Nc1cccc(F)c1`, 17.2%.
For `COc1cc(OC)c2c(=O)c(O)c(-c3ccccc3)oc2c1` the value was 75.5%; for `Nc1ccccc1NC(=O)c1ccc(NC(=O)C/C=C/c2cccnc2)cn1`, -19.6% (active).
Consider `N#Cc1c(-c2ccccc2)nc2c(c(-c3ccc(Cl)cc3)nn2-c2ccccc2)c1-c1ccc([N+](=O)[O-])cc1`, for which the growth was 104%.
